A selection: hits, their analogues and other compounds. The true share with any hit is near 5.8%.
MCF10A rerep: A quantitative high throughput screen for small molecules that induce DNA re-replication in MCF 10a normal breast cells. Potency, µM (series often up to 46.1 µM), most hits filed as activators. MCF 10A DNA re-replication, Hoechst nuclear intensity, 48 h. hit rate 2.9% among 350,000. AID 624296, 2012; further: nearly all actives have a fitted effect of over 50% in size
12-LOX inh: Primary qHTS assay for inhibitors of human arachidonate 12S-lipoxygenase (ALOX12): Round 2; purified 12hLO, xylenol orange hydroperoxide absorbance; AID 1671190, 2021; hit rate 1.1% among 580,000; Potency, µM (top dose mostly 108 µM), hits mostly inhibitors
Target sequence (P18054 whole entry, looked up): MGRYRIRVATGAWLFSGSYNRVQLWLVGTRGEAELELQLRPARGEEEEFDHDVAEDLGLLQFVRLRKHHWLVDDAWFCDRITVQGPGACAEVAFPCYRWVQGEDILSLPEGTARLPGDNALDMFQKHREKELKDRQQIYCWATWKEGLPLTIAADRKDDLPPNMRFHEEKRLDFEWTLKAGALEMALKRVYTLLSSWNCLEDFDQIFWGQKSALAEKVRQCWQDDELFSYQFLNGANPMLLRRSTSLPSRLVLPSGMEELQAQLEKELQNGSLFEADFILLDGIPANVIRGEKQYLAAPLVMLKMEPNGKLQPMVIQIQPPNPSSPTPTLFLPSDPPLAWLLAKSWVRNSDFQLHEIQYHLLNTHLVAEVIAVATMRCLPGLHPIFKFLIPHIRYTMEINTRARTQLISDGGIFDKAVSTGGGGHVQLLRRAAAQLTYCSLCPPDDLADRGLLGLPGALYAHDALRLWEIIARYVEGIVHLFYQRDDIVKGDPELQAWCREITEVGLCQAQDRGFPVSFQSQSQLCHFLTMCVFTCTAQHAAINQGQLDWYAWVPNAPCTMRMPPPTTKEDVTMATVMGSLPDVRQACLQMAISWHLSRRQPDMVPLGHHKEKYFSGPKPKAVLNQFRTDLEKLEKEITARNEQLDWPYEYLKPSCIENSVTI
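Hydroperoxide product was detected by ferrous iron/xylenol orange as the 573 to 405 nm absorbance ratio. Arachidonic acid at 40 uM (final) was turned over for 30 min at room temperature by 150 nM human 12hLO, pH 7.0 Hepes buffer, after 15 min compound preincubation.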
PINK1 expr mod: A Quantitative High throughput Screen to Identify Chemical Modulators of PINK1 Expression; PINK1 immunofluorescence, high-content cytometry, 24 h; Potency, µM (top dose mostly 76.6 µM), most hits filed as activators; hit rate 0.2% among 410,000; active means well fitted activation curve with a large enough effect; inconclusive means small, poorly fitted or top-dose-only effect; cell line not stated here; further: nearly all actives have a fitted effect of over 65% in size
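Decision-based qHTS: stable cells, 24 h exposure to five compound concentrations, CCCP as control. Fixed cells stained for PINK1 plus nuclear, mitochondrial and cell markers, cytometer read.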
KB-3-1 tox: qHTS assay for MDR1-selective chemotherapeutics: Primary screen using the parental adenocarcinoma cell KB-3-1; hit rate 1.4% among 400,000; KB-3-1 viability, CellTiter-Glo ATP luminescence, 72 h; Potency, µM (highest dose often 46.1 µM), usual class: cytotoxic; AID 1347075, 2019; further: nearly all actives have a fitted effect of over 60% in size
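72 h, 37 °C compound treatment of KB-3-1 parental cells; CellTiter-Glo added, 10 min, luminescence read. Data corrected against DMSO-only plates and normalized before curve fitting.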
KB-V1 MDR tox: qHTS assay for MDR1-selective chemotherapeutics: Primary screen using the drug-selected MDR subline cells KB-V1; KB-V1 MDR cells viability, CellTiter-Glo, 72 h; Potency, µM (series often up to 46.1 µM), actives largely listed as cytotoxic; hit rate 3.4% among 400,000; AID 1347076, 2019; further: nearly all actives have a fitted effect of over 60% in size
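In this primary screen, KB-V1 cells overexpressing P-gp are incubated with library compounds (lowest to highest concentration) for 72 h at 37 degrees C before a luminescent ATP viability read.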
SW480 rereplic: A quantitative high throughput screen for small molecules that induce DNA re-replication in SW480 colon adenocarcinoma cells. SW480 DNA re-replication, Hoechst DNA content imaging, 48 h. Potency, µM (top dose mostly 46.1 µM), most hits filed as activators. hit rate 1.8% among 340,000; further: nearly all actives have a fitted effect of over 55% in size
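First, 250 cells per well were seeded. Next, compound or vehicle (23 nL) was pinned in, plates sat 48 hr at 37 C. Finally Hoechst was added for 40 min before fluorescence scanning.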
Numbers stand for hits. Unless noted, the call rests on the fitted dose curve; in most records, active means well fitted curve in the direction sought with a large enough effect; inconclusive means small, poorly fitted or top-dose-only effect, or another doubt; inactive means no such curve, though single readings can be large; an effect the other way counts as inactive or inconclusive.

`Cc1cc(NC(=O)Cc2csc(-c3ccccc3)n2)ccc1Br` gave MCF10A rerep inactive, 12-LOX inh inactive, PINK1 expr mod inactive, KB-3-1 tox inconclusive, KB-V1 MDR tox 18.4µM and SW480 rereplic inactive.
`CCOC(=O)c1ccc(NC(=O)c2cccc(S(=O)(=O)N3CCOCC3)c2)cc1` gave MCF10A rerep inactive, 12-LOX inh inactive, PINK1 expr mod inactive, KB-3-1 tox inactive, KB-V1 MDR tox 23µM and SW480 rereplic inactive.
CN1CCN(c2ccc(Nc3nccc4[nH]c(-c5cccnc5)cc34)cc2)CC1 was read as 12-LOX inh inactive.
`COc1cccc(Nc2nc(-c3sc(NC(=O)c4ccco4)nc3C)cs2)c1` gave MCF10A rerep inactive, 12-LOX inh 6.31µM, PINK1 expr mod inactive, KB-3-1 tox inactive, KB-V1 MDR tox inactive and SW480 rereplic inactive.
For CC(C)CCN1C(=O)CC[C@]2(C(=O)N(C)Cc3ccccc3)CCCC[C@@H]12 the results were 12-LOX inh inactive.
For CCCCCCc1cc2cc(-c3nnc(-c4ccccc4O)o3)c(=O)oc2cc1O the results were MCF10A rerep 0.731µM, 12-LOX inh inactive, PINK1 expr mod inconclusive, KB-3-1 tox inconclusive, KB-V1 MDR tox 13µM and SW480 rereplic 2.31µM.
For CN1CCN(c2ccc([N+](=O)[O-])cc2C(=O)N2CCCCC2)CC1 the results were MCF10A rerep inactive, 12-LOX inh inactive, PINK1 expr mod inactive, KB-3-1 tox inactive, KB-V1 MDR tox inactive and SW480 rereplic inactive.
Screening Cc1ccc(C(=O)N2CCC3(CC2)NC(=O)N(c2ccc(F)cc2)N3)s1 returned 12-LOX inh 2µM.
`CC(=O)Nc1ccc(-c2cc(N)n(-c3ccccc3)n2)cc1` gave MCF10A rerep inactive, 12-LOX inh inactive, PINK1 expr mod inactive, KB-3-1 tox inactive, KB-V1 MDR tox inactive and SW480 rereplic inactive.
For CCCCCn1cnc2sc(CC)cc2c1=O the results were MCF10A rerep inactive, 12-LOX inh inactive, PINK1 expr mod inactive, KB-3-1 tox inactive, KB-V1 MDR tox 14.6µM and SW480 rereplic inactive.
For COc1ccc(Cl)cc1NC(=O)CNC(c1ccccc1)c1ccccc1 the results were MCF10A rerep inconclusive, 12-LOX inh inactive, PINK1 expr mod inactive, KB-3-1 tox inconclusive, KB-V1 MDR tox 14.6µM and SW480 rereplic inconclusive.
Screening Cc1cc(C(=O)CSc2nnc(-c3ccc(Cl)cc3)n2CC2CCCO2)c(C)n1C (stereo unspecified) returned MCF10A rerep inactive, 12-LOX inh inactive, PINK1 expr mod inactive, KB-3-1 tox inactive, KB-V1 MDR tox 6.5µM and SW480 rereplic inactive.
`O=C(Nc1ccc2nc(-c3ccco3)c(-c3ccco3)nc2c1)N1CCCCCC1` gave MCF10A rerep 18.4µM, PINK1 expr mod inconclusive, KB-3-1 tox inactive, KB-V1 MDR tox inconclusive and SW480 rereplic inconclusive.
CCC(C)NC(=O)Cn1c(=O)n(C)c(=O)c2sc(N3CCCC3)nc21 (stereo unspecified) was read as 12-LOX inh inactive.
For CCCOc1ccc(C2C(C(=O)c3cc4ccccc4o3)=C(O)C(=O)N2c2cc(C)on2)cc1 (stereo unspecified) the results were MCF10A rerep inactive, 12-LOX inh inconclusive, PINK1 expr mod 25.1µM, KB-3-1 tox inconclusive, KB-V1 MDR tox inactive and SW480 rereplic inconclusive.
Screening O=C(O)CNS(=O)(=O)c1ccc2c(c1)C(=O)c1cc(S(=O)(=O)NCC(=O)O)ccc1-2 returned MCF10A rerep inactive, 12-LOX inh inactive, PINK1 expr mod inactive, KB-3-1 tox inactive, KB-V1 MDR tox inconclusive and SW480 rereplic inactive.
`CC(C)CCNC(=O)NC(=O)CCl` gave 12-LOX inh 28.2µM.
Screening CC(C)CC(NC(N)=O)C(=O)NCc1ccc(C(F)(F)F)cc1 (stereo unspecified) returned 12-LOX inh inactive.
For CCN(CC)S(=O)(=O)c1cccc(C(=O)NCCc2ccccc2)c1 the results were MCF10A rerep inactive, 12-LOX inh inactive, PINK1 expr mod inactive, KB-3-1 tox inactive, KB-V1 MDR tox 9.2µM and SW480 rereplic inactive.
`CCOC(=O)N1CCN(Cc2nc(-c3ccc(Cl)cc3)no2)CC1` gave MCF10A rerep inactive, 12-LOX inh inactive, PINK1 expr mod inactive, KB-3-1 tox inactive, KB-V1 MDR tox inactive and SW480 rereplic inactive.
Screening O=C(Nc1ccccn1)C1=C(c2ccccc2)S(=O)(=O)CCO1 returned 12-LOX inh inactive.
Screening Cc1cccc(Nc2nc(N)nc(CCl)n2)c1 returned MCF10A rerep inconclusive, 12-LOX inh inactive, PINK1 expr mod inactive, KB-3-1 tox inconclusive, KB-V1 MDR tox inactive and SW480 rereplic inconclusive.
O=[N+]([O-])c1c(NCCO)cc(N2CCCCC2)c2nonc12 was read as MCF10A rerep inactive, 12-LOX inh inconclusive, PINK1 expr mod inactive, KB-3-1 tox inactive, KB-V1 MDR tox inactive and SW480 rereplic inactive.
`NC(=S)N/N=C/c1ccc(C23CC4CC(CC(C4)C2)C3)cc1` gave MCF10A rerep inconclusive, PINK1 expr mod inactive, KB-3-1 tox inconclusive, KB-V1 MDR tox inactive and SW480 rereplic 7.3µM.
Screening CC(NC(=O)C(C)N1CCN(S(=O)(=O)c2ccccc2)CC1)c1ccccc1 (stereo unspecified) returned MCF10A rerep inactive, 12-LOX inh inconclusive, PINK1 expr mod inactive, KB-3-1 tox inactive, KB-V1 MDR tox 15µM and SW480 rereplic inactive.
N#Cc1cccc(CSc2nccc(C(F)(F)F)n2)c1 was read as 12-LOX inh inactive.
`O=C(NC(=S)Nn1cnnc1)c1ccc(F)cc1Cl` gave MCF10A rerep inactive, 12-LOX inh 15.8µM, PINK1 expr mod inactive, KB-3-1 tox inactive, KB-V1 MDR tox inactive and SW480 rereplic inactive.
Screening CCOC(=O)c1c(Nc2ccc(OC)cc2)n[nH]c1C returned 12-LOX inh inactive.
Screening COC(=O)[C@]12CCCCC=C1N(CCc1ccc(OC)c(OC)c1)C(=O)[C@H](CC(=O)NCc1cccc3ccccc13)C2 returned 12-LOX inh inactive, KB-3-1 tox inactive and KB-V1 MDR tox 21µM.
Screening CC1CCCC(N2CCN(Cc3ccc(Cl)cc3)CC2)C1 (stereo unspecified) returned 12-LOX inh 0.794µM.
Screening O=C(CCC(=O)N1CCC(c2noc3ccc(F)cc23)CC1)N1CCOCC1 returned 12-LOX inh inactive.
For O=C(NC1CCCCCC1)c1[nH]c2ccccc2c1Cl the results were 12-LOX inh inactive.
Cc1ccc(-n2nnnc2Sc2nnnn2-c2ccccc2)cc1 was read as 12-LOX inh inactive.
Cc1ccccc1OCC(=O)Nc1ccccc1NC(=O)c1ccco1 was read as MCF10A rerep inactive, 12-LOX inh inactive, PINK1 expr mod inactive, KB-3-1 tox inactive, KB-V1 MDR tox inactive and SW480 rereplic inactive.

Compound activity as filed in PubChem.
